Sampled rows, rich in hits. Any-hit rate of the full collection: about 21%.
Pf growth 96h: P. falciparum growth inhibition at 96 hour, primary screen for plastid delayed-death inhibitors | P. falciparum luciferase reporter growth, 96 h | Potency, µM (highest dose often 28.7 µM), actives largely listed as inhibitors | hit rate 6.9% among 320,000 | AID 504834
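P. falciparum expressing integrated firefly luciferase, in erythrocytes at 2% hematocrit, 0.05% parasitemia, incubated with compounds 96 h at 37 C, 5% CO2. Growth inhibition read as loss of luminescence; two-generation exposure targets delayed-death apicoplast inhibitors.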
Pf growth 48h: inhibits P. falciparum growth in the first generation, 48 h | hit rate 5.9% among 310,000 | AID 504832 | Potency, µM (doses to about 28.7 µM), most hits filed as inhibitors | P. falciparum luciferase growth in erythrocytes, 48 h
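Cell-based growth assay: transgenic P. falciparum expressing firefly luciferase, cultured in red cells within RPMI 1640 containing 0.5% w/v Albumax, 24 mM bicarbonate and gentamycin. A drop in luciferase activity indicates inhibition.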
Shiga inhibitor: blocks Shiga toxin action in Vero cells; Vero cells, Shiga toxin protein synthesis inhibition reporter; inhibition, % at 38.7 µM; hit rate 9.2% among 290,000; in the data active means inhibition mostly above about 28%, no sharp cut-off; inactive means mostly below about 43%
CHX counter: counter-screen for Shiga toxin inhibitors: cycloheximide protein synthesis inhibition | cell reporter, cycloheximide protein synthesis inhibition counterscreen | max response, % | hit rate 12% among 300,000 | AID 2314; in the data active means max response mostly above about 13%, no sharp cut-off; inactive means mostly below about 14%; further: read at 38.3 µM for the half of the compounds with a filed dose
NS1 inh: blocks influenza NS1 protein function | Potency, µM (top dose mostly 46.1 µM) | hit rate 0.4% among 270,000 | AID 2326; calls by dose curve; further: actives are rising curves; nearly all actives have a fitted effect of over 50% in size
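Growth recovery, yeast-based: influenza A NS1 expressed in S. cerevisiae causes slow growth, and suppressors are detected by OD600. The parent strain without NS1 is used as positive control.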
FBPA Giardia inh: inhibitors of Giardia lamblia fructose-1,6-bisphosphate aldolase. hit rate 0.71% among 290,000. purified Giardia FBPA. Potency, µM (top dose mostly 59.6 µM), usual class: inhibitors. A8B2U2. AID 2451; further: nearly all actives have a fitted effect of over 55% in size
Target sequence (A8B2U2 whole entry, looked up): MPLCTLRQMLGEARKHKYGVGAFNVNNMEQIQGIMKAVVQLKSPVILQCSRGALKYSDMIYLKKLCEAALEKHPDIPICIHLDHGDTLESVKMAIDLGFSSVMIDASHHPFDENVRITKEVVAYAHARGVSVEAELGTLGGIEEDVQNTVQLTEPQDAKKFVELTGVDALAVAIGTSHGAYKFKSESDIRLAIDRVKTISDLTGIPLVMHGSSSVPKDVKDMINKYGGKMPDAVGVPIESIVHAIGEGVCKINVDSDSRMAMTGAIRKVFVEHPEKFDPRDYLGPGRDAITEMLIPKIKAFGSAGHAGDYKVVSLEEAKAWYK
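40 nM FBPA preincubated 10 min at RT with compound (up to 57.5 uM final), then substrate plus GAPDH/TPI/NAD/arsenate coupling and diaphorase/resazurin added. Fluorescence read after 20 min at RT, 525/598 nm.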
Hits are given with their value; [ ] = dose if it differs, or a comment. Unless noted, the call rests on the fitted dose curve; in most records, active means well fitted curve in the direction sought with a large enough effect; inconclusive means small, poorly fitted or top-dose-only effect, or another doubt; inactive means no such curve, though single readings can be large; an effect the other way counts as inactive or inconclusive.

Results for COc1ccccc1C(=O)Nc1nc2cc3c(cc2s1)OCCO3 ?
Pf growth 96h: inactive; Pf growth 48h: inactive; Shiga inhibitor: 60.8; CHX counter: 34.2; NS1 inh: inactive; FBPA Giardia inh: inactive

How did COc1ccccc1C(=O)Nc1nc2cc3c(cc2s1)OCO3 do in these assays?
Pf growth 96h: inactive; Pf growth 48h: inactive; Shiga inhibitor: 89.6; CHX counter: 54.9; NS1 inh: inactive; FBPA Giardia inh: inactive

What do the screens show for `COc1ccc(C(=O)NC(=S)N2CCC(C)CC2)cc1`?
Pf growth 96h: inactive; Shiga inhibitor: inactive; CHX counter: 25.6; NS1 inh: inactive; FBPA Giardia inh: inactive

Results for Cc1cccc(C(=O)OCC(=O)NC(=O)NCc2ccccc2)c1 ?
Pf growth 96h: inactive; Pf growth 48h: inactive

Results for Cc1cc(C)c2nc(SCC(=O)Nc3ccc(S(=O)(=O)N4CCCC4)cc3)c(C)cc2c1 ?
Pf growth 48h: 9.28µM; Shiga inhibitor: inactive; CHX counter: inactive; NS1 inh: inactive; FBPA Giardia inh: inactive

What do the screens show for `O=C(Nc1nccs1)C1CCCN1/C=C/C(=O)C(F)(F)F` (stereo unspecified)?
Pf growth 96h: inactive; Pf growth 48h: inactive; Shiga inhibitor: inactive; CHX counter: inactive; NS1 inh: inactive

What do the screens show for `O=C(NC(=S)Nc1sc2c(c1C(=O)O)CCCC2)c1ccccc1`?
Pf growth 96h: inactive; Pf growth 48h: inactive; Shiga inhibitor: inactive; CHX counter: 12; NS1 inh: inactive; FBPA Giardia inh: inconclusive

How did CC(COc1ccccc1)N1CCC(CO)(Cc2ccccc2)CC1 (stereo unspecified) do in these assays?
Pf growth 96h: inactive; Pf growth 48h: inconclusive; Shiga inhibitor: inactive; CHX counter: inactive; NS1 inh: inactive; FBPA Giardia inh: inactive

Results for O=C(O)c1ccc(NC(=O)c2ccccc2NC(=O)c2ccccc2Cl)cc1 ?
Pf growth 96h: inactive; Pf growth 48h: inactive; Shiga inhibitor: inactive; CHX counter: inactive; NS1 inh: inactive; FBPA Giardia inh: inactive

Results for COc1ccc(OC(C)C(=O)Nc2ccc([N+](=O)[O-])cc2)cc1 (stereo unspecified) ?
Pf growth 96h: 15µM; Pf growth 48h: inconclusive; Shiga inhibitor: inactive; CHX counter: inactive; NS1 inh: inactive; FBPA Giardia inh: inactive

Results for Cc1ccc(C(=O)NCCCNC(=O)c2ccccc2F)cn1 ?
Pf growth 96h: 2.94µM; Pf growth 48h: inactive; Shiga inhibitor: inactive; CHX counter: inactive; NS1 inh: inactive; FBPA Giardia inh: inactive

Results for COC(=O)N/N=C/c1cccc(OCCSc2ccc(Cl)cc2)c1 ?
Pf growth 96h: inactive; Pf growth 48h: inactive; Shiga inhibitor: 60.3; CHX counter: 34.4; NS1 inh: inactive; FBPA Giardia inh: inactive

How did Cc1cc(NS(=O)(=O)c2ccc(NC(=O)COc3ccccc3[N+](=O)[O-])cc2)no1 do in these assays?
Pf growth 96h: inconclusive; Pf growth 48h: inactive; Shiga inhibitor: inactive; CHX counter: inactive; NS1 inh: inactive

Results for O=C(NCc1ccc(Cl)cc1)c1cnccn1 ?
Pf growth 96h: inconclusive; Pf growth 48h: inactive; Shiga inhibitor: inactive; CHX counter: inactive; NS1 inh: inactive

What do the screens show for `CCn1c(Cc2ccccc2)nnc1SCC(=O)Nc1cc(C)on1`?
Pf growth 96h: 8.3µM; Pf growth 48h: inactive; Shiga inhibitor: inactive; CHX counter: inactive; NS1 inh: inactive; FBPA Giardia inh: inactive

Results for Cc1cc(C)cc(NC(=O)C2CC3CCC2C3)c1 (stereo unspecified) ?
Pf growth 96h: inconclusive; Pf growth 48h: inactive; Shiga inhibitor: inactive; CHX counter: inactive; NS1 inh: inactive; FBPA Giardia inh: inactive

What do the screens show for `Cc1ccc(CN2CCC(c3nc4ccc(Cl)cc4[nH]3)CC2)cc1`?
Pf growth 96h: inconclusive; Pf growth 48h: 8.28µM; Shiga inhibitor: inactive; CHX counter: inactive; NS1 inh: inactive; FBPA Giardia inh: inactive

Results for C=CCC(=O)N1CCCC(CO)(Cc2ccc(F)cc2F)C1 (stereo unspecified) ?
Pf growth 96h: inactive; Pf growth 48h: inconclusive; CHX counter: inactive; NS1 inh: inactive; FBPA Giardia inh: inactive

What do the screens show for `COc1ccc(NC(=O)CSc2nccc(C)n2)cc1`?
Pf growth 48h: inactive; Shiga inhibitor: inactive; CHX counter: inactive; NS1 inh: inactive; FBPA Giardia inh: inactive

What do the screens show for `O=P(O)(O)O[C@@H]1O[C@H](CO)[C@@H](O)[C@H](O)[C@@H]1O`?
NS1 inh: inactive

Results for CC(C)c1ccc(NC(=S)NCc2cccs2)cc1 ?
Pf growth 96h: inconclusive; Shiga inhibitor: inactive; CHX counter: inactive; NS1 inh: inactive; FBPA Giardia inh: inactive

How did O=C1CCCC(O)=C1C=NCc1ccccc1 do in these assays?
Pf growth 96h: inactive; Pf growth 48h: inactive; Shiga inhibitor: inactive; CHX counter: inactive; NS1 inh: inactive; FBPA Giardia inh: inactive
